Some test systems named below: NCI-H23 lung; NCI-H226 lung; NCI-H322M lung; HOP-62 NSCLC; NCI-H460 lung; HOP-92 NSCLC; NCI-H522 lung; A549/ATCC NSCLC; 786-0 renal; COLO 205 colon.
Common to all, as to test: NCI-60 one-dose screen, 48 h (100 = growth as untreated, 0 = no growth, -100 = all killed)
What all share (conditions): 10 µM unless noted

Results on 13 molecules are retold here after PubChem BioAssay (NCI).

About 83,000 compounds went through this panel and 20% of them were active in at least one assay; those are over-represented in the sample as a whole.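 Step 1: grow cells in 96-well plates. Step 2: add test compound at a single concentration. Step 3: incubate 48 h. Step 4: record percent growth.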 A number with no mark means an inactive call. The source made the active and inactive calls. How the source made its calls: active means growth percent below 10; inactive means the rest.

On to `O=S(=O)(Nc1ccc(I)cc1F)c1ccc(-c2cnc(C3CC3)o2)cc1`, for which the growth in the assay with NCI-H23 lung was 71.2%; in the assay with NCI-H226 lung, 80.2%; in the assay on NCI-H322M lung, 86.2%; with HOP-62 NSCLC, 52.4%; with NCI-H460 lung it was 38.4%; in the assay on HOP-92 NSCLC, 62.1%. In addition, the growth with NCI-H522 lung is 31.2%; in the assay with A549/ATCC NSCLC, 50.6%; in the assay with 786-0 renal, 69.1%; in the assay on COLO 205 colon, 68.4%.
As for `CCOc1nc(-c2ccccc2)cc2c(O)c(C(=O)N/N=C/c3ccc(O)cc3O)[nH]c(=O)c12`, the growth with NCI-H23 lung was 3.35% (active); with NCI-H226 lung it was 26.4%; in the assay with NCI-H322M lung, 42.2%; in the assay on HOP-62 NSCLC, 27.1%; in the assay on NCI-H460 lung, 61.6%; in the assay on HOP-92 NSCLC, -12.1% (active). Besides, the growth in the assay on NCI-H522 lung is 10.8%; with A549/ATCC NSCLC, 46.2%; with 786-0 renal, 14.4%; in the assay on COLO 205 colon, 15.9%.
With `CC(=O)OCCC/C(=C/c1cc2ccccc2c2ccccc12)[N+](=O)[O-]`, the growth was -76.5% (active) with NCI-H23 lung; -51.6% (active) in the assay on NCI-H226 lung; 58.2% in the assay with NCI-H322M lung; -61.3% (active) with HOP-62 NSCLC; -18.5% (active) with NCI-H460 lung; -76% (active) with HOP-92 NSCLC. The growth was -59.9% (active) with NCI-H522 lung, -94.6% (active) in the assay with A549/ATCC NSCLC, -89.5% (active) in the assay with 786-0 renal and -85.9% (active) with COLO 205 colon.
Regarding `Cc1ccccc1COc1ccc(-c2ccnn2-c2ccc(Cl)cc2)cc1`, the growth was 76.6% in the assay on NCI-H23 lung; 70.3% with NCI-H226 lung; 96.9% in the assay on NCI-H322M lung; 49.3% with HOP-62 NSCLC; 58.3% in the assay on NCI-H460 lung; 74.2% with HOP-92 NSCLC. The growth in the assay on NCI-H522 lung was 29.1%; in the assay with A549/ATCC NSCLC, 49.6%; with 786-0 renal it was 82.8%; in the assay with COLO 205 colon it was 71.2%.
As for `COc1ccc(C(=S)N2CCN(c3cccc(Cl)c3)CC2)cc1`, the growth was 101% with NCI-H23 lung; 113% with NCI-H226 lung; 98.3% in the assay with NCI-H322M lung; 98.5% with HOP-62 NSCLC; 96.7% in the assay on NCI-H460 lung; 94.6% with HOP-92 NSCLC. The growth with NCI-H522 lung was 108%; with A549/ATCC NSCLC it was 91.7%; in the assay with 786-0 renal, 97.1%; in the assay with COLO 205 colon, 141%.
Consider `CC(=O)c1cc2c(N)c(C(=O)Nc3ccccc3)sc2nc1C`, for which the growth with NCI-H23 lung is 91.5%; in the assay with NCI-H226 lung it was 92%; in the assay on NCI-H322M lung, 50.8%; with HOP-62 NSCLC, 75.1%; with NCI-H460 lung, 15.9%; in the assay with HOP-92 NSCLC, 57.6%. The growth was 66.5% in the assay with NCI-H522 lung, 28.4% in the assay with A549/ATCC NSCLC, 77.2% in the assay with 786-0 renal and 4.95% (active) in the assay with COLO 205 colon.
On to `CCN1CCN(c2nc(NCCNc3ccnc4cc(Cl)ccc34)c3ccccc3n2)CC1`, for which the growth in the assay on NCI-H23 lung is 69%; in the assay on NCI-H226 lung, 27.2%; in the assay with NCI-H322M lung it was 42.3%; in the assay with HOP-62 NSCLC, 24.9%; with NCI-H460 lung, 1.75% (active); with HOP-92 NSCLC, 32.7%. Also, the growth in the assay on NCI-H522 lung was 18%; in the assay with A549/ATCC NSCLC it was 0.344% (active); with 786-0 renal it was 4.75% (active); in the assay on COLO 205 colon it was -60.6% (active).
In the case of `COc1ccc(-c2cc(Nc3ccnc(N4CCOCC4)n3)on2)cc1`, the growth in the assay on NCI-H23 lung was 36.8%; in the assay with NCI-H226 lung, 31.8%; in the assay with NCI-H322M lung, 47.1%; with HOP-62 NSCLC, 40.9%; in the assay with NCI-H460 lung it was 14.5%; in the assay with HOP-92 NSCLC, 74.8%. The growth with NCI-H522 lung was 4.99% (active); with A549/ATCC NSCLC, 30.4%; in the assay on 786-0 renal, 35.6%; with COLO 205 colon it was 2.68% (active).
For the molecule `C#CC(F)(F)[C@]1(O)CC[C@H]2[C@@H]3CCC4=CC(=O)CCC4=C3[C@@H](c3ccc(C(C)=O)cc3)C[C@@]21C`, the growth in the assay with NCI-H23 lung is 38.5%; with NCI-H226 lung, 93.3%; with NCI-H322M lung, 96.7%; in the assay on HOP-62 NSCLC, 74.4%; in the assay with NCI-H460 lung it was 97.4%; with HOP-92 NSCLC, -31.7% (active). Also, the growth in the assay on NCI-H522 lung was -73% (active); with A549/ATCC NSCLC, 73.4%; in the assay with 786-0 renal, -41% (active); in the assay on COLO 205 colon, 78.3%.
As to `NNCCc1ccc(NC(=O)CCCc2ccc(/C=C/C(=O)NO)cc2)cc1`, the growth in the assay with NCI-H23 lung was 64.9%; in the assay with NCI-H226 lung it was 36%; in the assay with NCI-H322M lung, 64%; with HOP-62 NSCLC, 32.8%; in the assay with NCI-H460 lung, 62.8%; in the assay with HOP-92 NSCLC, 28.8%. The growth in the assay with NCI-H522 lung was 16.6%; in the assay on A549/ATCC NSCLC, 76.4%; in the assay with 786-0 renal it was 71.3%; in the assay on COLO 205 colon, 71.2%.
Regarding `COc1ccc(/C=C(\C#N)C(=O)Nc2cccc(Nc3nc(SC)nc(-c4cccc([N+](=O)[O-])c4)c3C#N)c2)cc1OC`, the growth with NCI-H23 lung is 88.5%; in the assay on NCI-H226 lung, 91.8%; in the assay with NCI-H322M lung, 100%; in the assay with HOP-62 NSCLC, 91.3%; in the assay with NCI-H460 lung, 100%; with HOP-92 NSCLC, 111%. The growth in the assay on NCI-H522 lung was 97.2%; in the assay with A549/ATCC NSCLC, 103%; with 786-0 renal it was 106%; in the assay on COLO 205 colon, 112%.
As for `CCCOc1ccc2nc(NC(=O)OC)[nH]c2c1`, the growth in the assay with NCI-H23 lung was 21.9%; in the assay on NCI-H226 lung it was 8.05% (active); in the assay on NCI-H322M lung it was 49.9%; in the assay with HOP-62 NSCLC, 33.6%; in the assay with NCI-H460 lung, 3.52% (active); in the assay on HOP-92 NSCLC, 37.9%. In addition, the growth with NCI-H522 lung is -32.7% (active); in the assay with A549/ATCC NSCLC, 12.8%; with 786-0 renal it was 32.6%; in the assay with COLO 205 colon, 3.31% (active).
For `C#CCOc1ccc2ncnc(Nc3cccc(CNC(=O)CCl)c3)c2c1`, the growth with NCI-H23 lung was 44.5% [8.25 µM]; in the assay on NCI-H226 lung, 27.7% [8.25 µM]; with NCI-H322M lung, 71.3% [8.25 µM]; in the assay on HOP-62 NSCLC it was 13.1% [8.25 µM]; in the assay on NCI-H460 lung, 61.3% [8.25 µM]; with HOP-92 NSCLC, 54% [8.25 µM]. For the same molecule, the growth in the assay on NCI-H522 lung was -47.7% [8.25 µM] (active); in the assay with A549/ATCC NSCLC, 53.3% [8.25 µM]; in the assay on 786-0 renal, 25.7% [8.25 µM]; in the assay with COLO 205 colon, 68.2% [8.25 µM].
